DT40 TDP1 CPT: growth inhibition of DT40 Tdp1-/-;hTDP1 cells with camptothecin (screen for TDP1 inhibitors); chicken DT40 Tdp1-/-;hTDP1 cells + 20 nM CPT, ATP luminescence, 48 h; Potency, µM (series often up to 46.2 µM), inactives show at the highest dose activity change, negative = growth inhibition, hits mostly inhibitors; 12% of 420,000 active; also: potency is read from the fitted curve at half-maximal effect; nearly all actives have a fitted effect of over 55% in size
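Chicken DT40 Tdp1-/- cells stably complemented with human TDP1 were seeded at 400 cells/well in medium containing 20 nM camptothecin, exposed to pin-transferred compounds, and grown at 37 °C for at least 48 hr. Viability was read as ATP luminescence.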
IL1B secr inh: inflammasome signaling inhibition, IL-1 beta readout. THP-1 LPS/ATP IL-1B secretion, AlphaLISA, 16 h; hits give low values. activity change, % at 57.5 µM. 4.7% of 360,000 active; in the data active = activity change below about -50%; inconclusive = mostly about -30% to -49%
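THP-1 cells pretreated 1 hr with compounds (up to 57.5 uM final), then stimulated with LPS (250 ng/mL final) plus ATP (1.25 mM final); secreted IL-1B measured by AlphaLISA after 16 hr, decreased signal indicating inhibition.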
ELG1 repair inh: blocks ELG1-dependent DNA repair in HEK293T cells | HEK293T ELG1-luciferase reporter, luminescence, 16 h; DNA damage induced by 5-fluorouridine | Potency, µM (top dose mostly 46.1 µM), for inactives: at the highest dose activity change, negative = inhibition, most hits filed as inhibitors | 2.3% of 330,000 active | AID 504467; also: potency is read from the fitted curve at half-maximal effect; nearly all actives have a fitted effect of over 55% in size
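DMSO vehicle served as the neutral condition. Each well held 2,000 cells given 5-fluorouridine plus compound; after 16 hr at 37 °C/5% CO2, ONE-Glo was added and luciferase measured 30 min later.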
TDP1 cell noCPT: qHTS for Inhibitors of human tyrosyl-DNA phosphodiesterase 1 (TDP1): qHTS in cells in absence of CPT | AID 686978, 2013 | 15% of 420,000 active | DT40 Tdp1-/- hTDP1 cells, no CPT, ATP luminescence, 48 h | Potency, µM (top dose mostly 46.2 µM), inactives show top-dose activity change, negative = growth inhibition, usual class: inhibitors; also: potency is read from the fitted curve at half-maximal effect; nearly all actives have a fitted effect of over 55% in size
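Luminescent ATP content (CellTiter-Glo) served as the growth readout. Knockout chicken DT40 cells expressing human TDP1 were exposed to compounds without camptothecin for a minimum 48 hr at 37 °C.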
HT1080 IDH1KD tx: HT-1080 IDH1 knockdown cell toxicity (counter line); HT-1080 IDH1 knockdown viability, ATP luminescence, 48 h; 2% of 360,000 active; Potency, µM (highest dose often 46.1 µM), inactives show at the highest dose activity, negative = toxicity, actives largely listed as cytotoxic; AID 686971;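 also: potency is read from the fitted curve at half-maximal effect; 0% = DMSO wells and -100% = cell-free medium wells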
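HT-1080-IDH1KD cells (IDH1 knocked down), 750/well in RPMI with 5% FBS, treated with compound 48 h at 37 degrees C. Viability by CellTiter-Glo luminescence, normalised to DMSO and no-cell wells; concentration-response curves classed.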
HT1080-NT tox: kills 2HG-producing HT-1080-NT fibrosarcoma cells. 1.6% of 360,000 active. Potency, µM (series often up to 46.1 µM), without a hit: at the highest dose activity, negative = less viability, actives largely listed as cytotoxic. HT-1080-NT fibrosarcoma viability, CellTiter-Glo ATP luminescence, 48 h;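 also: NT is the 2HG producing partner of a matched IDH1 knockdown line; potency is read from the fitted curve at half-maximal effect; 0% = DMSO-treated cells and -100% = media-only wells without cells; nearly all actives have a fitted effect of over 55% in size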
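Compounds were tested in concentration-response format on HT-1080-NT cells for 48 hours at 37 degrees C. Cell viability came from CellTiter-Glo luminescence; curves were classified by r2, response magnitude and activity.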
* marks the source's active call; other numbers are inactive results; u = inconclusive; x = not tested or not shown; [ ] = another dose, or the depositor's remark. Sampled rows, rich in hits. Any-hit rate of the full collection: about 19%. Unless noted, calls follow the shape of the dose curve; as a rule, active = well fitted curve in the direction sought with a large enough effect; inconclusive = small, poorly fitted or top-dose-only effect, or another doubt; inactive = no such curve, though single readings can be large; an effect the other way counts as inactive or inconclusive. Unless noted, % is scaled to controls: 0 for no effect and ±100 for the full control effect.

SMILES | DT40 TDP1 CPT | IL1B secr inh | ELG1 repair inh | TDP1 cell noCPT | HT1080 IDH1KD tx | HT1080-NT tox
Cc1ccc(-c2n[nH]c(=O)c3ccccc23)cc1S(=O)(=O)NCCO | -20.7% | 30.4 | 6.0% | -22.5% | -11.7% | -1.9%
COC(=O)C1CCN(S(=O)(=O)c2c[nH]c(=O)[nH]c2=O)CC1 | -9.4% | -7.0 | x | 3.2% | 2.3% | 1.3%
CC(=O)Oc1ccc(N(C(C)=O)S(=O)(=O)c2ccc(C)cc2)c2ccccc12 | 5.17µM* | 34.5 | x | 5.17µM* | u | u
CNC(=S)NNC(=O)CCn1nc(C)c(Br)c1C | u | 0.0 | x | u | 15.8µM* | 11.2µM*
CC1(Oc2cccc(F)c2)CCN(Cc2ccc(-c3ccccc3)o2)C1 (stereo not given) | 23.1µM* | 0.0 | x | u | 3.4% | 2.0%
COc1cc(/C=C/C(=O)Nc2nnc(C(C)(C)C)s2)cc(OC)c1OC | u | -9.3 | u | u | 4.2% | -3.0%
Cc1nn(CC(=O)NCc2ccccc2Br)c(=O)c2cc3occc3n12 | -1.9% | x | x | -8.2% | x | x
O=c1cc(-c2ccccc2)nc(N2CCN(Cc3ccccc3)CC2)[nH]1 | 18.4µM* | -4.6 | -2.8% | 20.6µM* | -1.0% | -2.6%
O=C(NNC(=O)c1cc([N+](=O)[O-])ccc1Cl)c1cccnc1 | -0.9% | 16.9 | 1.2% | 17.8% | -7.7% | -1.1%
O=C(CSc1nc2ccccc2[nH]1)Nc1cccc(S(=O)(=O)N2CCOCC2)c1 | u | u | u | u | 1.0% | -7.3%
O=C(N/N=C/c1cc(Br)cc(Br)c1O)c1cccc(S(=O)(=O)N2CCOCC2)c1 | 3.66µM* | 79.6 | u | 3.66µM* | u | -25.9%
COc1cccc(OC(=O)c2ccccc2)c1OC(=O)c1ccccc1 | u | 2.9 | x | u | -19.5% | -7.7%
COc1ccc2oc(=O)c(-c3csc(Nc4ccc(O)cc4)n3)cc2c1 | 3.26µM* | -91.1* | 9.2µM* | 5.8µM* | u | u
O=C(NCC1CCN(Cc2ccccc2Cl)CC1)c1cc2ccc3cccnc3c2[nH]1 | u | x | x | 16.4µM* | x | x
CCOc1ccc(S(=O)(=O)N2CCN(C(=O)c3cccn3C)CC2)cc1 | u | -2.8 | -1.8% | 14.6µM* | 4.9% | 4.9%
O=C1c2ccccc2C(=O)N1CCc1nc2ccccc2c(=O)n1Cc1ccco1 | -0.6% | 22.8 | 20.6µM* | -11.8% | 0.1% | 5.3%
CC(C)CNC(=O)C1(C)CCCN1C(=O)c1c(Cl)cccc1Cl (stereo not given) | -7.5% | 9.3 | x | -22.5% | 7.5% | 18.2%
COc1ccc(CCNC(=O)c2cccnc2)cc1OC | -0.3% | 35.9 | 4.7% | -13.6% | 5.4% | 12.5%
CC(=O)c1c(C)oc2ccc(N(C(C)=O)S(=O)(=O)c3ccc(F)cc3C)cc12 | 11.6µM* | -7.0 | u | 16.4µM* | -1.9% | 23.4%
O=C1C=C(NCCc2ccccc2)C2(CCCCC2)O1 | 3.9% | -9.3 | -9.0% | -1.3% | 13.5% | 10.3%
CN(C)c1ccc(CN(CC2CCCO2)C(=O)COc2ccc(Cl)cc2)cc1 (stereo not given) | 25.9µM* | x | x | 18.4µM* | x | x
Nc1ccc(Nc2nc3ccccc3[nH]2)cc1 | 31.7% | u | -14.1% | -20.3% | -2.6% | -9.2%
CCOC(=O)c1ccc(NC2SC(=O)N(Cc3cccc(C(=O)O)c3)C2=O)cc1 (stereo not given) | -6.6% | x | x | 0.7% | x | x
CC(=O)c1cccc(N/C=C\C(=O)c2ccc(C)cc2)c1 | -16.9% | 8.1 | u | u | -8.5% | 7.9%
CN1Cc2c(N3CCOCC3)nc3sc(C(=O)c4ccccc4)c(N)c3c2CC1(C)C | 16.4µM* | -10.0 | u | u | -10.0% | -13.6%
SMILES | DT40 TDP1 CPT | IL1B secr inh | ELG1 repair inh | TDP1 cell noCPT | HT1080 IDH1KD tx | HT1080-NT tox
Nc1ccc2c(c1)C(=O)N(c1ccc3ccccc3c1)C2=O | 1.5% | x | x | -18.4% | x | x
O=C(CCC(=O)N1CCCC1)Nc1ccc(Cl)c(Cl)c1 | -2.0% | 9.9 | -3.4% | 16.0% | -2.0% | -18.3%
CCOc1ccccc1Nc1ccnc2cc(Cl)ccc12 | u | -88.5* | -9.9% | 23.1µM* | -12.6% | -7.8%
CCCn1c(N)c(C(=O)CSc2nnc(Cc3cccs3)n2C2CC2)c(=O)n(C)c1=O | u | 5.1 | 11.2µM* | u | -0.5% | -11.8%
C#CC(C)(C)NS(=O)(=O)c1cc(-c2nnc(Nc3ccc(C)cc3)c3ccccc23)ccc1C | 20.6µM* | x | x | u | x | x
O=C(Nc1ccc(Cl)cc1)Nc1ccc2c(c1)OCO2 | -26.8% | -14.6 | u | -14.4% | -1.4% | -1.2%
C=CCn1c(=O)c(C(=O)Nc2cc(C)ccn2)c(O)c2ccccc21 | 29.1µM* | 0.4 | 10.9% | 25.9µM* | 22.1% | u
CC(=O)c1c(C)oc2ccc(N(C(C)=O)S(=O)(=O)c3cccc4cccnc34)cc12 | 2.06µM* | -20.6 | 5.8µM* | 4.11µM* | 25.9µM* | u
O=C(N/N=C/c1sc(N2CCOCC2)nc1-c1ccccc1)c1cccc(S(=O)(=O)N2CCCC2)c1 | 2.59µM* | 55.9 | 5.17µM* | 4.61µM* | u | -3.5%
O=C(Nc1ccc(F)cc1)Nc1ccc2c(c1)OCO2 | 9.2µM* | -21.1 | 0.1% | u | -6.9% | -8.8%
COc1ccc(-c2cc3nc(C)cc(N4CCN(C(=O)c5ccoc5)CC4)n3n2)cc1 | 18.4µM* | u | x | 20.6µM* | 0.4% | 7.2%
COc1ccc(COC(=O)c2ccc(C)c(S(=O)(=O)N3CCOCC3)c2)cc1F | -23.5% | u | 18.3µM* | -29.3% | -17.8% | 1.4%
CN=c1scc(C)n1/N=C/c1cc(Br)c(O)c(Br)c1 | 3.9% | 31.8 | 8.6% | -24.1% | -9.8% | -13.0%
Cc1cc(C)c2c(n1)sc1c(N3CCCCC3)ncnc12 | u | x | 18.2% | u | 10.8% | 26.8%
Cn1cc(CCC(=O)NCCCc2ccccc2)c2ccccc21 | -9.7% | -0.9 | -9.0% | u | 23.5% | 20.6%
